Reference: paper PMC4242493, “Sequence specificity incompletely defines the genome-wide occupancy of Myc”
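Note: fluorescence intensity normalized to that of the highest-ranked 8-mer.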

Each sequence was assayed against Myc;MaxL (Homo sapiens;Homo sapiens, UniProt P01106-1;P61244 1-439;1-160, |) (assay: universal protein-binding microarray (PBM); PBS-based mixture, 10 nM His-tagged protein dimer, 2% milk, 200 ng/uL BSA, 50 ng/uL salmon testes DNA, 0.02% TX-100; detection with Alexa 488 anti-His antibody;; high values mean tight binding). Conditions: protein: recombinant;recombinant; tags: C-terminal His-tag (pET21a);C-terminal His-tag (pET21a); copies: 1;1; dsDNA, one strand shown.
Chain of Myc;MaxL (P01106 16-454, chain 1 of 2): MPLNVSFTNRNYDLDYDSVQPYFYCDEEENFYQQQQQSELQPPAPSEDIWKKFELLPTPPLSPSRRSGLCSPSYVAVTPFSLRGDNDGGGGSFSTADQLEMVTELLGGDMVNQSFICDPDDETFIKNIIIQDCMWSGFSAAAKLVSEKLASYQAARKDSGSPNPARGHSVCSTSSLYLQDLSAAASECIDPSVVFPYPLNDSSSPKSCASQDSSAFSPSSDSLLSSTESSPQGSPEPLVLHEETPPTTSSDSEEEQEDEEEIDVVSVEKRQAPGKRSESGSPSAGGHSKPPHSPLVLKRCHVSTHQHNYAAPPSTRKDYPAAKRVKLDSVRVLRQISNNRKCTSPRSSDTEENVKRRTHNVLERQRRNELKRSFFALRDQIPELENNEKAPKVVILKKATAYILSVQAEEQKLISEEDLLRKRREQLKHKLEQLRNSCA
Chain of Myc;MaxL (P61244 whole entry, chain 2 of 2): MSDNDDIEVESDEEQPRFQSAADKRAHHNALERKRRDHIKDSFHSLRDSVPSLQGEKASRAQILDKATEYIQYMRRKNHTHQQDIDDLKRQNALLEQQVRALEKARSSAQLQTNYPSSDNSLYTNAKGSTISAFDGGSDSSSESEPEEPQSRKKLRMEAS
Work on ACCACGTG yielded a binding signal of 0.875 normalized occupancy.
CCACGTGG was tested, and the binding signal was 0.959 normalized occupancy.
ACACGTGG gave a binding signal of 0.895 normalized occupancy.
Sequence CACGTGGA has a binding signal of 0.81 normalized occupancy.
For ACACGTGT, the binding signal was 0.833 normalized occupancy.
CACGTGTC was tested, and the binding signal was 0.761 normalized occupancy.
For ACACGTGC, the binding signal was 0.766 normalized occupancy.
Sequence AACACGTG has a binding signal of 0.784 normalized occupancy.
Work on CACGTGCG yielded a binding signal of 0.798 normalized occupancy.
CACGTGGG showed a binding signal of 0.757 normalized occupancy.
In the case of CCACGTGC, the binding signal is reported as 0.978 normalized occupancy.
For CACGTGGC, the binding signal was 0.927 normalized occupancy.
Sequence CACGTGCC has a binding signal of 0.732 normalized occupancy.
AGCACGTG gave a binding signal of 0.947 normalized occupancy.
